Data reported in PubChem BioAssay AID1159580 (chemical genetic matrix, 2015).
Several values for one entry are separate records, joined by “and”; a condition that tells them apart may be missing. Identical values can stand only once. About 2,000 (36%) of roughly 5,500 compounds were called active. About 18% were inconclusive and are not listed. Rule as the data show it: active = normalized growth mostly below about 0.91 (no sharp cut-off); inconclusive = no clear call, values can overlap the other calls; inactive = mostly above about 0.92. This is one part of the list.

Test: chemical genetic growth profiling, strain panel (AID 1159580);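 also: tested at 20 µM; growth read once vehicle control cultures reached saturation at 30 °C; 1 = growth at the plate median or of vehicle wells; lower values mean less growth of the strain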
Conditions: S. cerevisiae deletion strains, growth OD

Measured: normalized growth

COc1cc([C@@H]2c3cc4c(cc3[C@H](O)[C@H]3COC(=O)[C@H]23)OCO4)cc(OC)c1OC
inactive: locus YAL013W, strain DEP1, hits give low values 1.01 | locus YAL021C, strain ccr4, hits give low values 1 | locus YAL026C, strain drs2, hits give low values 1.03 | locus YAL030W, strain snc1, hits give low values 1.01 | locus YBL061C, strain skt5, hits give low values 1.01 | locus YBR009C, strain hhf1, hits give low values 1.04 | locus YBR021W, strain FUR4, hits give low values 1.01 | locus YBR023C, strain chs3, hits give low values 1.01 | locus YBR171W, strain sec66, hits give low values 1.01 | locus YBR229C, strain ROT2, hits give low values 1.01 | locus YBR231C, strain swc5, hits give low values 1.01 | locus YBR279W, strain paf1, hits give low values 1.02 | locus YCL011C, strain gbp2, hits give low values 1.01 | locus YCL016C, strain dcc1, hits give low values 0.996 | locus YCL029C, strain bik1, hits give low values 1.03 | locus YCL061C, strain MRC1, hits give low values 1.02 | locus YCL069W, strain vba3, hits give low values 1.01 | locus YCR088W, strain abp1, hits give low values 1.01 | locus YDL005C, strain med2, hits give low values 1.01 | locus YDL035C, strain GPR1, hits give low values 1.01 | locus YDL040C, strain nat1, hits give low values 1 | locus YDL074C, strain BRE1, hits give low values 1.05 | locus YDL101C, strain DUN1, hits give low values 1.02 | locus YDL134C, strain PPH21, hits give low values 1.02 | locus YDL185W, strain tfp1, hits give low values 1.01 | locus YDL192W, strain arf1, hits give low values 1.01 | locus YDR001C, strain nth1, hits give low values 1 | locus YDR069C, strain doa4, hits give low values 1 | locus YDR101C, strain arx1, hits give low values 1.01 | locus YDR137W, strain rgp1, hits give low values 1.03 | locus YDR150W, strain NUM1, hits give low values 1.01 | locus YDR159W, strain sac3, hits give low values 0.987 | locus YDR162C, strain NBP2, hits give low values 1.01 | locus YDR195W, strain ref2 0.971 | locus YDR297W, strain sur2, hits give low values 1.01 | locus YDR318W, strain mcm21, hits give low values 1.03 | locus YDR334W, strain swr1, hits give low values 1.02 | locus YDR335W, strain msn5, hits give low values 1.01 | locus YDR388W, hits give low values 1.01 | locus YDR392W, strain spt3, hits give low values 0.926 | locus YDR502C, strain sam2, hits give low values 1 | locus YEL003W, strain gim4, hits give low values 1.01 | locus YEL037C, strain rad23, hits give low values 1.02 | locus YEL061C, strain CIN8 (second series), hits give low values 1.01 | locus YEL061C, strain CIN8, hits give low values 1 | locus YER015W, strain faa2, hits give low values 1.02 | locus YER016W, strain bim1, hits give low values 1 | locus YER110C, hits give low values 1.01 | locus YER111C, strain swi4, hits give low values 1.01 | locus YER155C, strain BEM2 (second series), hits give low values 0.998 | locus YER155C, strain BEM2, hits give low values 1.01 | locus YER167W, strain BCK2, hits give low values 1.01 | locus YFR010W, strain ubp6, hits give low values 1.02 | locus YGL078C, strain dbp3, hits give low values 1 | locus YGL086W, strain mad1, hits give low values 1 | locus YGL167C, strain pmr1, hits give low values 1.01 | locus YGL173C, strain kem1, hits give low values 1.04 | locus YGL227W, strain vid30, hits give low values 1.01 | locus YGL240W, strain doc1, hits give low values 1 | locus YGL248W, strain PDE1, hits give low values 1.01 | locus YGL253W, strain hxk2, hits give low values 0.982 | locus YGR078C, strain PAC10, hits give low values 1.03 | locus YGR135W, strain pre9, hits give low values 1.01 | locus YGR229C, strain SMI1, hits give low values 1.03 | locus YGR252W, strain gcn5, hits give low values 0.988 | locus YHR013C, strain ard1, hits give low values 1 | locus YHR027C, strain rpn1, hits give low values 1.01 | locus YHR030C, strain SLT2, hits give low values 1.01 and 0.951 | locus YHR079C, strain IRE1 (second series), hits give low values 1.02 | locus YHR079C, strain IRE1, hits give low values 0.952 | locus YHR094C, strain hxt1, hits give low values 1.01 | locus YHR129C, strain ARP1, hits give low values 1.01 | locus YHR142W, strain chs7, hits give low values 0.992 | locus YHR200W, strain rpn10, hits give low values 1.01 | locus YIL066C, strain RNR3, hits give low values 1.02 | locus YIL073C, strain SPO22, hits give low values 1.02 | locus YIL125W, strain kgd1, hits give low values 1.01 | locus YIR030C, strain dcg1, hits give low values 1.01 | locus YJL092W, strain hpr5, hits give low values 1.02 | locus YJL095W, strain BCK1 (second series), hits give low values 1.01 | locus YJL095W, strain BCK1, hits give low values 1.04 and 0.961 | locus YJL115W, strain asf1, hits give low values 1.01 | locus YJL129C, strain trk1, hits give low values 1.02 | locus YJL134W, strain LCB3, hits give low values 1.01 | locus YJL154C, strain vps35, hits give low values 0.999 | locus YJL164C, strain tpk1, hits give low values 1.02 | locus YJL166W, strain qcr8, hits give low values 1 | locus YJL168C, strain set2, hits give low values 1.01 | locus YJL187C, strain SWE1 (second series), hits give low values 1.04 | locus YJL187C, strain SWE1, hits give low values 1.02 | locus YJR043C, strain POL32, hits give low values 1.04 | locus YJR066W, strain TOR1, hits give low values 0.927
